Assay results reported in PubChem BioAssay (NCATS).
Inconclusive results are not listed. Where a call stands in place of a potency, no number is given. Active and inactive are the calls of the source. The call rests on the fitted dose curve; in most records, active means well fitted inhibition curve with a large enough effect; inconclusive means small, poorly fitted or top-dose-only effect; inactive means no such curve, though single readings can be large or run the other way.

experiment: qHTS assay for measurement of the activity of small molecule inhibitors on Zika virus induced Caspase-3 activity in human iPSC derived neural progenitor cells (hNPCs) (AID 1224857); conditions: hNPCs ZIKV-induced caspase-3/7, Caspase-Glo luminescence, 6 h; series mostly up to 45.7 µM; further: nearly all actives have a fitted effect of over 65% in size
From the text: National Center for Advancing Translational Sciences [NCATS]
Johns Hopkins University School of Medicine
Increase in the Caspase-3 activity indicates an activation of apoptosis cell death pathway caused by Zika virus infection in certain types of neuronal cells including human neural progenitor cells (hNPCs), astrocytes, and astrocytoma cell line (SNB-19). This cell-based caspase-3 activity assay measures the increased caspase-3 activity in the human iPSC derived neural progenitor cells (hNPCs) after a 6-hour Zika virus infection with a luminescence readout. A decrease in the luminescence signal in this assay by small molecule treatment indicates an inhibitory effect of that small molecule on the Zika virus induced caspase-3 activity that may correlate with its effect on reduction of Zika virus caused cell death.
The medium for hNPCs consists of DMEM/F12, N2 supplement (ThermoFisher, Cat.# 17502048), NEAA (ThermoFisher, Cat. # 11140050), 2 ug/ml heparin, 2 uM cyclopamine, and B27 (ThermoFisher, Cat. # 17504044). A Caspase-Glo 3/7 assay kit (catalog number G8092; Promega, Madison, WI) was used to detect caspase-3 activity induced by Zika virus infection in human cells. The reagent mixture was reconstituted as described in the protocol from the manufacturer. Polystyrene tissue culture treated and PDL coated white plates were obtained from Greiner Bio-One (Monroe, NC). Cells were seeded in 384- or 1536-well assay plates and cultured at 37 C with 5% CO2 for 16 to 20 hours. The typical cell seeding density in the 1536-well plate assay is 350 cells/well in 3 ul medium for hNPCs in tissue culture treated plates. Compounds were added to cells and incubated for one hour before addition of ZIKV solution to cells (2 FFU/cell). After incubation at 37 C with 5% CO2 for 6 hours, the reagent mixture of Caspase-Glo 3/7 assay kit was added to each well, followed by incubation at room temperature for 30 minutes. The luminescence intensity of the assay plates was measured using a ViewLux plate reader (PerkinElmer). Data were normalized by using the cell-containing wells without ZIKV as a negative control (0% induction of caspase 3/7 activity) and wells containing ZIKV infected cells (Caspase-3 activity induced) as a positive control (100% induction of caspase 3 activity). The percentage inhibitions of the increased Caspase-3 activity by small molecule inhibitors were then calculated.
Potency means the concentration at half of the fitted maximal effect.

SMILES	Potency
Brc1c(Br)c(Br)c2n[nH]nc2c1Br	inactive
Nc1nc2ccc(Cl)cc2n2c(-c3ccccc3)nnc12	inactive
COC(=O)c1c(C)[nH]c(C)c1C(=O)c1ccccc1Cc1ccccc1	inactive
O=C(O)CCCC[C@@H]1CCSS1	inactive
NC(=O)C(=O)O	inactive
COc1cccc(OC)c1OCCNCC1COc2ccccc2O1 (stereo not given)	inactive
COC(=O)C1=C(C)NC(C)=C(C(=O)OC)C1c1cccc(NC(=O)NCCCN2CCC(c3cccc(OC)c3)CC2)c1	inactive
CS(=O)(=O)c1ccc(-n2nc(C(F)(F)F)cc2-c2ccc(F)cc2)cc1	inactive
C=CCc1cccc(/C=N/NC(=O)CN2CCN(Cc3ccccc3)CC2)c1O	inactive
C=C[C@H]1CN2CC[C@@H]1C[C@H]2[C@H](O)c1ccnc2ccc(OC)cc12	inactive
CCNC(=O)[C@H]1O[C@@H](n2cnc3c(N)nc(NCCc4ccc(CCC(=O)O)cc4)nc32)[C@H](O)C1O (stereo not given in full)	inactive
COc1ccc(/C=C/c2nc(NCCCN(C)C)c3ccccc3n2)cc1	inactive
C#C[C@]1(O)CC[C@H]2[C@@H]3CCC4=Cc5oncc5CC4(C)[C@H]3CCC21C (stereo not given in full)	inactive
O=C(Nc1ccc(C(=O)O)c(O)c1)c1ccccc1	inactive
COc1ccc(Br)cc1S(=O)(=O)NC(=O)/C=C/c1ccccc1Cc1ccc2ccccc2c1	inactive
c1ccc(-c2ccccn2)nc1	inactive
NS(=O)(=O)c1ccc(-n2nc(C(F)(F)F)cc2-c2ccc(Cl)cc2)cc1	inactive
CN(CCCOc1ccc(Cc2ccccc2)cc1)CCC(=O)O	inactive
COc1cc(SC)ccc1C(=O)N1CCC(Cc2ccccc2)CC1	inactive
COC1=C(OC)C(=O)c2ccccc2C1=O	inactive

SMILES	Potency
NC[C@@H]1O[C@H](C23CC4CC(CC(C4)C2)C3)Cc2c1ccc(O)c2O	inactive
NCCCCCCCCCCN	inactive
O=C(/C=C/c1ccc(O)c(O)c1)OCCc1ccccc1	inactive
CN1C2CC(OC(=O)[C@H](CO)c3ccccc3)CC1C1OC12 (stereo not given in full)	inactive
CCOC(=O)C1=C(C)NC(C)=C(C(=O)OCC)C1c1c(F)c(F)c(F)c(F)c1F	inactive
CO[C@H]1O[C@@H]2O[C@]3(C)CC[C@@H]4[C@@H](C)CC[C@H]([C@H]1C)[C@]24OO3	inactive
CC(C)c1cccc(C(C)C)c1N1C(=O)c2ccc(O)cc2C1=O	inactive
O=C(/C=C/c1ccc(O)cc1)c1ccc(O)cc1O	2.82 µM (active)
COc1ccc(/C=C2\COc3ccc(C)cc3C2=O)cc1O	inactive
COc1ccc2c(c1)CCC1C2CC[C@@]2(C)C1CC[C@@H]2NCCCCCCN1C(=O)CCC1=O (stereo not given in full)	inactive
COCCOc1cc2ncnc(Cl)c2cc1OCCOC	inactive
CC12C(=O)OC(=O)C1(C)C1CCC2O1 (stereo not given)	inactive
CC[C@H]1OC(=O)[C@H](C)C(O[C@H]2C[C@@](C)(OC)[C@@H](O)[C@H](C)O2)[C@H](C)[C@@H](OC2O[C@H](C)C[C@H](N(C)C)[C@H]2O)[C@](C)(O)C[C@@H](C)CN(C)[C@H](C)[C@@H](O)[C@]1(C)O (stereo not given in full)	inactive
O=C(O)c1cc([N+](=O)[O-])ccc1NCCCc1ccccc1	10 µM (active)
CC(C)NCC(O)COc1cccc2ccccc12 (stereo not given)	inactive
COc1ccccc1CNCCCCCCNCCCCCCCCNCCCCCCNCc1ccccc1OC	inactive
Nc1ccn([C@H]2O[C@H](CO)[C@@H](O)C2(F)F)c(=O)n1	inactive
Cc1ccc(O)c(N=Nc2ccccc2)n1	0.891 µM (active)
NCC1OC(OC2C(O)[C@@H](OC3C(O)C(N)CC(N)C3OC3OC(CO)C(O)C(O)C3N)O[C@@H]2CO)C(N)C(O)C1O (stereo not given in full)	inactive
c1ccc(CCNc2nc(-c3ccccc3)cs2)cc1	inactive
